Assay outcomes: PubChem, National Center for Advancing Translational Sciences (NCATS)
Hits are enriched below; roughly 17% of the tested compounds scored in any of these assays.
HepG2 viability: qHTS for Inhibitors of TGF-b: Cytotox Counterscreen; Potency, µM (series often up to 46.1 µM), without a hit: at the highest dose activity change, negative = cytotoxicity, most hits filed as cytotoxic; AID 588856, 2011; HepG2 CAGA-GFP viability, ATP luminescence, 18 h; 410,000 compounds, 0.76% hits
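HepG2 CAGA-GFP cells (1000/well, DMEM with 1% FBS) received compound, then TGF-beta at 500 pg/mL final, and were incubated 18 hours at 37 degrees C. Viability was read by CellTiter-Glo luminescence. Media-only wells were set as complete cell-killing and DMSO as no toxicity.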
ATXN viability: Viability Counterscreen for Primary qHTS for Inhibitors of ATXN expression. AID 651635, 2014. 400,000 compounds, 0.49% hits. S2 cells (HEK-293 line with an ATXN2-luciferase reporter) viability, CellTiter-Fluor protease fluorescence, 24 h. Potency, µM (doses to about 56.7 µM), hits mostly cytotoxic; further: nearly all actives have a fitted effect of over 40% in size
TGFb SMAD3 inh: qHTS for Inhibitors of TGF-b; HepG2 CAGA-GFP TGF-b/SMAD3 reporter, GFP fluorescence, 18 h; TGF-beta stimulated, 500 pg/mL final; Potency, µM (doses to about 46.1 µM), without a hit: at the top dose activity, negative = inhibition, most hits filed as inhibitors; 410,000 compounds, 1.2% hits; further: on the % scale 0 is the no-effect control and ±100 the full control effect; nearly all actives have a fitted effect of over 65% in size
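Inhibition was scored as loss of TGF-beta-induced (500 pg/mL final, 18 hours, 37 degrees C) GFP in HEPG2 cells carrying a CAGA-GFP reporter, in DMEM with 1% FBS. Well GFP was summed per cell; Activity was normalised to unstimulated and stimulated DMSO wells, then concentration-response fitting.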
TDP1 cell noCPT: qHTS for Inhibitors of human tyrosyl-DNA phosphodiesterase 1 (TDP1): qHTS in cells in absence of CPT. 420,000 compounds, 15% hits. Potency, µM (highest dose often 46.2 µM), inactives show at the top dose activity change, negative = growth inhibition, hits mostly inhibitors. AID 686978, 2013. DT40 Tdp1-/- hTDP1 cells, no CPT, ATP luminescence, 48 h; further: on the % scale 0 is the no-effect control and ±100 the full control effect; nearly all actives have a fitted effect of over 55% in size
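Chicken DT40 Tdp1-/- cells complemented with human TDP1, screened without camptothecin (DMSO vehicle only), 400 cells/well. Compounds pin-transferred, cells incubated at 37 °C for at least 48 hr. Growth read as ATP-dependent luminescence (CellTiter-Glo, 30 min at RT).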
ATXN2 expr inh: Primary qHTS for Inhibitors of ATXN expression | HEK-293 ATXN2-luciferase reporter, luminescence, 24 h | Potency, µM (top dose mostly 57 µM), inactives show top-dose activity change, negative = inhibition, usual class: inhibitors | 360,000 compounds, 0.72% hits; further: on the % scale 0 is the no-effect control and ±100 the full control effect; nearly all actives have a fitted effect of over 55% in size
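qHTS (up to 57 uM final) was run with 24 h compound exposure of reporter cells at 37 °C. Each well was multiplexed: SteadyGlo luminescence measured ATXN2-luciferase expression after a fluorogenic Gly-Phe-AFC viability readout (25 uM final).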
TDP1 cell CPT: qHTS for Inhibitors of human tyrosyl-DNA phosphodiesterase 1 (TDP1): qHTS in cells in presence of CPT | Potency, µM (doses to about 46.2 µM), inactives show top-dose activity change, negative = growth inhibition, hits mostly inhibitors | chicken DT40 Tdp1-/-;hTDP1 cells + 20 nM CPT, ATP luminescence, 48 h | 420,000 compounds, 12% hits; further: on the % scale 0 is the no-effect control and ±100 the full control effect; nearly all actives have a fitted effect of over 55% in size
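Chicken DT40 Tdp1-/- cells complemented with human TDP1, 400 cells/well, exposed to compounds plus 20 nM camptothecin for at least 48 h at 37 C; viability read as ATP content by CellTiter-Glo luminescence.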
The depositor's hits bear a star; i = inactive; ? = inconclusive; nt = no result given; [ ] = dose if it differs, or a comment. The call rests on the fitted dose curve; in most records, active means well fitted curve in the direction sought with a large enough effect; inconclusive means small, poorly fitted or top-dose-only effect, or another doubt; inactive means no such curve, though single readings can be large; an effect the other way counts as inactive or inconclusive. Potency means the concentration at half of the fitted maximal effect.

SMILES	HepG2 viability	ATXN viability	TGFb SMAD3 inh	TDP1 cell noCPT	ATXN2 expr inh	TDP1 cell CPT
O=C(/C=C/N1CCOCC1)c1ccc(-c2ccccc2)cc1	-10%	i	-7%	21µM*	-17%	?
Cc1sc2ncn(CC(=O)N3CCN(c4cccc(Cl)c4)CC3)c(=O)c2c1S(=O)(=O)N1CCC(C)CC1	-23%	?	?	23µM*	-6%	?
CCC(CC)C(=O)Nc1nc2c(s1)CC(C)CC2 (stereo not given)	-14%	i	-28%	18µM*	11%	16µM*
N#Cc1ccc(C(C(=O)Nc2ccc3c(c2)OCCO3)n2c(=O)c(-c3ccco3)nc3ccccc32)cc1 (stereo not given)	nt	nt	nt	-27%	nt	-106%
O=C(O)c1ccc(Nc2c3ccccc3nc3ccccc23)cc1	-29%	nt	0%	2.1µM*	7%	1.3µM*
CCCn1c(SCN2C(=O)c3ccccc3C2=O)nc2cc(Cl)ccc2c1=O	-59%	i	-15%	23µM*	-6%	21µM*
Cc1ccc(-c2nc3cccnc3s2)cc1NS(=O)(=O)c1ccc2c(c1)CCCC2	-14%	i	5%	?	10%	-20%
COC(=O)c1ccc(COc2ccccc2/C=C(\C#N)C(=O)Nc2c(C)cccc2C)cc1	-73%	i	?	13µM*	-23%	13µM*
Cc1ccc(C)c(NC(=O)CN(C)S(=O)(=O)c2ccccc2)c1	-12%	i	-26%	-26%	-14%	-12%
Cn1nnnc1SCCCNCc1ccc(-c2ccc(Br)cc2)o1	-65%	?	?	?	?	21µM*
O=C(O)c1ccc2nc(-c3cc4cc(Cl)ccc4oc3=O)[nH]c2c1	7%	nt	6%	0%	11%	?
CC(=O)Nc1ccc(/C(C)=N/Nc2nc(Nc3cccc4ccccc34)nc(N3CCOCC3)n2)cc1	-54%	i	-23%	21µM*	2%	21µM*
CC(C)CCN(C(=O)CNC(=O)c1cccs1)C(C(=O)NC1CCCCC1)c1cccnc1 (stereo not given)	-13%	i	-11%	-16%	-2%	-17%
Fc1ccccc1-c1nc(NCC2CC2)nc2ccsc12	-2%	i	-1%	?	0%	?
CC(C)n1c(/N=C/c2ccccc2O)nc2ccccc21	0%	i	1%	-8%	-18%	10%
CC(C)c1ccc(CNc2nc(NCC3CC3)nc3ccsc23)cc1	14µM*	nt	?	10µM*	?	9.2µM*
Cc1cccc(N2CCN(C(=O)c3c(C)oc4ncnc(N5CCOCC5)c34)CC2)c1C	-4%	nt	-13%	-21%	nt	0%
CCCc1ccc(-c2cc(C(=O)NN3CCOCC3)c3ccccc3n2)cc1	-2%	i	0%	0.46µM*	20%	?
O=C(O)c1ccc(S(=O)(=O)NC2CCCc3ccccc32)cc1 (stereo not given)	-6%	i	2%	-8%	-9%	-16%
CC(=O)c1sc(N/N=C\c2c(O)ccc3ccccc23)nc1C	-27%	i	?	0.92µM*	-34%	0.92µM*
OC1(c2cccnc2)CCN(Cc2ccc3c(c2)CN(Cc2ccc4nsnc4c2)CCO3)CC1	nt	i	nt	?	nt	-5%[9.04 µM]
